The whole screen tested about 52,000 compounds, of which about 4,300 (8.3%) were called active. The sample holds actives, similar compounds and a random draw of the others, so the mix is not that of the screen. Rule as the data show it: active = survival mostly below about 52% (no sharp cut-off); inactive = mostly above about 56%.
Each molecule was assayed on DeltatarO mutant (assay: S. aureus survival, RN4220 and DeltatarO strains – OD600, teichoic acid synthesis inhibitors, primary screen (AID 463173)). Conditions: S. aureus RN4220 wild type/DeltatarO growth, OD600, 18 h, hits give low values, screened at 18.75 µg/mL (by protocol).
For `O=C(CCc1ccccc1)NCc1ccc2c(c1)CCN2C(=O)c1ccc(Cl)cc1`, the survival was 77% (inactive).
With `O=C(O)c1c(-c2ccccc2)oc2ccc(OCc3c(F)cccc3Cl)cc12` the survival was 29% (active).
`Fc1ccc(CNCCCSc2nnnn2-c2ccccc2)cc1` was tested, and the survival was 97% (inactive).
With `O=C(NCc1ccccc1F)C(=O)NCC(c1ccco1)S(=O)(=O)c1ccccc1` (stereo unspecified) the survival was -5% (active).
In the case of `COc1c(C)cc(S(=O)(=O)Nc2cccc(-c3ccc(N4CCOCC4)nn3)c2)c(C)c1C`, the survival was 91% (inactive).
`CC(C)OCCCN1C(=O)c2[nH]nc(-c3ccccc3O)c2C1c1ccccc1F` (stereo unspecified) was tested, and the survival was 46% (inactive).
For `Cc1ccc2c(=O)cc(C(=O)Nc3nnc(C)s3)oc2c1`, the survival was 76% (inactive).
In the case of `Cc1cccc(NC(=O)Cc2csc(COc3cccc(C)c3)n2)c1`, the survival was 74% (inactive).
In the case of `Cc1ccc(N2CNC(=O)c3c(C)cc(C)nc32)cc1`, the survival was 74% (inactive).
In the case of `Cc1cc(C)cc(NS(=O)(=O)c2ccc(-n3cccn3)cc2)c1`, the survival was 75% (inactive).
With `CCc1ccc(NC(=O)c2oc3c(c2C)-c2[nH]ncc2CC3)cc1` the survival was 48% (inactive).
For `COc1ccc(C(=O)Nc2cccc(C(=O)OCc3cc(=O)n4nc(C5CC5)sc4n3)c2)cc1`, the survival was 115% (inactive).
`c1ccc(N2CCN(Cc3cccn3-c3nnc(N4CCN(C5CCCCC5)CC4)s3)CC2)cc1` was tested, and the survival was 76% (inactive).
For `COc1ccc(C)cc1NC(=O)c1nnn(Cc2cccc(Br)c2)c1N`, the survival was 87% (inactive).
In the case of `Cc1cccc(C(=O)Nc2ccc3nc(SCC(=O)N4CCCC4)sc3c2)c1`, the survival was 58% (inactive).
With `CSc1nc(NNC(=O)c2ccco2)c2c3c(sc2n1)COC(C)(C)C3` the survival was 81% (inactive).
For `CCOC(=O)CN(Cc1ccccc1)C(C(=O)NC1CCCCC1)c1ccc(OC)cc1` (stereo unspecified), the survival was 20% (active).
`COC(=O)c1nnn(CC(=O)Nc2c(C)cccc2C)c1N` was tested, and the survival was 87% (inactive).
In the case of `CC(C(=O)NC1CC1)N1CCC(N2CCCCC2)CC1` (stereo unspecified), the survival was 98% (inactive).
With `Cc1ccc(NC(=O)NC(C)c2c(-n3cccc3)sc(C)c2C)cc1F` (stereo unspecified) the survival was 64% (inactive).
`Cc1ccc2nc(-c3ccc(C)c(NC(=O)Cc4ccccc4)c3)oc2c1` was tested, and the survival was 77% (inactive).
With `CN(CC(=O)Nc1cccc(F)c1)S(=O)(=O)c1ccc2c(c1)n(C)c(=O)c(=O)n2C` the survival was 102% (inactive).
`COc1cccc(Cn2c(=O)n(CC3CCC(C(=O)N4CCOCC4)CC3)c(=O)c3sccc32)c1` (stereo unspecified) was tested, and the survival was 124% (inactive).
`Cc1ccc(NC(=O)Cn2c(=O)cc(-c3ccccc3)c3c(C)nn(C)c32)c(Cl)c1` was tested, and the survival was 78% (inactive).
`Cc1csc2nc(COC(=O)c3ccc(NC(=O)C(C)Oc4ccccc4)cc3)cc(=O)n12` (stereo unspecified) was tested, and the survival was 134% (inactive).
`C=CCN1C(=O)C2C(C(=O)NC3CCCCC3C)C3(C)C=CC2(O3)C1C(=O)NC(C)(C)C` (stereo unspecified) was tested, and the survival was 65% (inactive).
In the case of `Cc1ccc(-c2nc3sccn3c2Nc2ccc(C)c(C)c2)cc1`, the survival was 36% (active).
With `CCC(=O)N1CCc2cc(Br)cc(S(=O)(=O)N3CCC(C(=O)Nc4ccccc4F)CC3)c21` the survival was 43% (active).
With `O=C(Nc1ccc(S(=O)(=O)N2CCCCC2)cc1)C(F)(F)F` the survival was 58% (active).
In the case of `CC1(c2ccccc2)CC(C)(C)N(C(=O)c2ccccc2Cl)c2ccccc21` (stereo unspecified), the survival was -4% (active).
With `Cc1cccc(C)c1Nc1c(-c2ccccc2Cl)nc2cnccn12` the survival was 97% (inactive).
In the case of `CCN1CCc2nc3sc(C(=O)Nc4ccccc4OC(F)(F)F)c(N)c3cc2C1`, the survival was 44% (active).
For `COc1cc(NC(=O)CCn2c(=O)oc3ccccc32)cc(OC)c1OC`, the survival was 62% (inactive).
For `N#Cc1ccccc1NC(=O)C(=O)NCC(c1ccc2c(c1)OCO2)N1CCOCC1` (stereo unspecified), the survival was 71% (inactive).
For `CCOc1ccccc1CNC(=O)CN(c1ccc(C)cc1)S(=O)(=O)N(C)C`, the survival was 70% (inactive).
In the case of `CCOc1ccc(/C=C/C(=O)Nc2sc3c(c2C(=O)OC)CCCC3)cc1`, the survival was 110% (inactive).
In the case of `Cc1cccc(NC(=O)Cn2c(=O)c3cccn3c3ccccc32)c1C`, the survival was 43% (active).
`COc1ccccc1NC(=O)C1=C(C)Nc2nnnn2C1c1ccc(C(F)(F)F)cc1` (stereo unspecified) was tested, and the survival was 66% (inactive).
In the case of `Cc1ccc(CSc2oc(-c3cccs3)nc2S(=O)(=O)c2ccc(C)cc2)cc1`, the survival was 135% (inactive).
With `CCCOc1ccc(C(=O)Nc2cccc(NC(=O)c3cccc(Cl)c3)c2)cc1` the survival was 70% (inactive).
For `O=C(NCCn1cc(SCc2ccc(Br)cc2)c2ccccc21)c1cccs1`, the survival was 110% (inactive).
`COc1ccc2c(CNCCc3ccco3)c(C(=O)O)n(Cc3ccccc3)c2c1` was tested, and the survival was 101% (inactive).
For `O=C(Cc1ccc(Cl)cc1)Nc1ccc2oc(-c3ccccc3F)nc2c1`, the survival was 118% (inactive).
In the case of `O=C(NCc1cccc(F)c1)c1ccc(CS(=O)c2ccccc2Cl)o1` (stereo unspecified), the survival was 68% (inactive).
In the case of `O=C(CC1N=C2c3ccccc3N=C(SCc3ccc(Cl)cc3)N2C1=O)NCc1cccs1` (stereo unspecified), the survival was 75% (inactive).
`COc1ccccc1NC(=O)C1CCN(S(=O)(=O)c2cn(C)cn2)CC1` was tested, and the survival was 69% (inactive).
With `COc1cccc(C2C(C(=O)Nc3cccnc3)=C(C)Nc3nc(SCc4ccccc4)nn32)c1` (stereo unspecified) the survival was 81% (inactive).
In the case of `CCc1ccccc1NC(=O)Cn1c(=O)n(Cc2ccccc2)c(=O)c2c(C)c(C(=O)N(C)C)sc21`, the survival was 67% (inactive).
In the case of `COc1ccc(N(C)C(=O)c2cn(C)c(=O)c3cc(OC)c(OC)cc23)cc1`, the survival was 177% (inactive).
For `COc1ccc(C(=O)Nc2nnc(S(=O)(=O)N(CC(C)C)c3ccc(C)cc3)s2)cc1OC`, the survival was 68% (inactive).
In the case of `Cc1ccc(Cl)cc1NC(=O)c1cc(S(=O)(=O)N2CCCCCC2)cn1C`, the survival was 71% (inactive).
With `CC1=C(c2ccc(C)c(C)c2)S(=O)(=O)N=C1N1CCC(C(=O)N2CCC(C(N)=O)CC2)CC1` the survival was -2% (active).
For `CCOC(=O)CC(=O)CSc1nc2ccccc2c(=O)n1CCc1ccccc1`, the survival was 84% (inactive).
In the case of `Cc1cccc(N2CCN(C(=O)C3CCCN(S(=O)(=O)c4ccc5c(c4)oc(=O)n5C)C3)CC2)c1C` (stereo unspecified), the survival was 84% (inactive).
`CCOc1cc(C(=O)Nc2ccc3oc(-c4ccc(F)cc4Cl)nc3c2)cc(OCC)c1OCC` was tested, and the survival was 64% (inactive).
In the case of `CN1C(=O)CC(=O)N(C)c2cc(S(=O)(=O)N(C)Cc3ccccc3)ccc21`, the survival was 3% (active).
In the case of `O=C(CN1CCC(n2nnc3ccccc32)CC1)N(C1CCCCC1)C1CCCCC1`, the survival was 100% (inactive).
`Cc1ccc(CNC(=O)c2c(Nc3ccccc3C)sc(C(=O)c3ccc(F)cc3)c2N)cc1` was tested, and the survival was 20% (active).
For `CC(C)CC(=O)Nc1nnc(S(=O)(=O)N(CC(C)C)c2ccccc2)s1`, the survival was 111% (inactive).
In the case of `COc1ccccc1N1CCN(c2cc(C)nc3nncn23)CC1`, the survival was 81% (inactive).
`Cc1cc(Br)cc(C)c1OCC(=O)Nc1ccc(S(=O)(=O)Nc2ncccn2)cc1` was tested, and the survival was 56% (inactive).

From PubChem BioAssay AID463173 (ICCB-Longwood Screening Facility, Harvard Medical School, 2010)
